In the supplement of paper PMC6555819:

Experiments:
Assay in all cases: PBM binding z-score (relative to random genomic background probes); higher = stronger binding; sequences stand for … in GC…GCGATTGACAGCGTAGAATGAAGG
[1] = test system: RARb homodimer (NR concentration 270 nM)
In short: (§1)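 For binding z-scores, the reference was random background probes on custom Agilent 4×180K protein-binding microarrays. These arrays were incubated 1 h with ligand-free nuclear receptor dimers in PBS pH 7.4, 2% milk, 0.02% Triton X-100, 1 mM DTT, 0.2 mg/mL BSA and 0.4 mg/ml salmon testes DNA. Fluorescence was scanned after antibody detection of each partner (one per run) and regression-normalized.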

[2] = test system: RARg:RXRa (NR concentration 270 nM, RXRa partner concentration 90 nM)
In short: as §1

[3] = test system: RARg homodimer (NR concentration 270 nM)
In short: as §1

[4] = test system: RXRa DBDmut IVT, anti-RXR (DBD mutation: RXRa K156A/R161A, NR concentration 90 nM)
In short: as §1

[5] = test system: RXRa homodimer (NR concentration 180 nM)
In short: as §1

[6] = test system: THRa:RXRa (NR concentration 90 nM, RXRa partner concentration 90 nM)
In short: as §1

[7] = test system: THRa homodimer (NR concentration 90 nM)
In short: as §1

[8] = test system: VDR homodimer (NR concentration 270 nM)
In short: as §1

Sequence	PBM binding z-score [1]	PBM binding z-score [2]	PBM binding z-score [3]	PBM binding z-score [4]	PBM binding z-score [5]	PBM binding z-score [6]	PBM binding z-score [7]	PBM binding z-score [8]
GCTTACGGGTCAACGGTTATAGCATGAATAGAAT	2.84	4.92	4.66	2.06	5.29	2.59	-0.0988	0.695
ACTCTGAGGACAAAGGTCAGAGCTACGCCAGTGA	4.42	6.21	5.31	2.07	5.18	4.44	2.66	1.19
TCGAGTAGGTTACCTATGGGGCATTCAGCTTTCT	0.279	1.39	0.398	0.211	0.571	0.16	-0.89	-0.367
AGTCAAAGTTCACTAGGTAACGTAAGATTCAGCT	3.81	4.81	5.08	4.23	3.76	2.22	0.232	3.29
GGAACGAGGGCATTCGAGTTGATAACATGGCGAT	0.66	1.41	1.74	3.17	1.08	3.37	-0.138	3.48
AGGACGAGGGCACGCTGAGTTGATAGCAGAGTAG	1.36	1.76	2.67	2.23	1.51	1.88	0.162	1.51
CCGAGTAGGTTATGGGGCACTCAGGCAACGGTGA	0.946	0.475	0.553	-0.264	0.805	0.385	0.0948	0.0125
